Source: PubChem BioAssay
Hits are enriched below; roughly 27% of the tested compounds scored in any of these assays.
CYP2C9 activ: human CYP2C9 activators, primary screen, biochemical, luminescence | actives 1.4% (n = 96,000) | Cytochrome P450 2C9 (Homo sapiens), P11712 | AID 1024, 2008 | recombinant CYP2C9, luciferin-H conversion; hits give high values; factor 1 = untreated enzyme, 0 = blocked | activation factor at 5 µM;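 active means activation factor of 2 or more for CYP2C9 at a 5 µM dose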
CYP2C19 activ: human CYP2C19 activators, primary screen, biochemical, luminescence. recombinant CYP2C19, luciferin-H EGE luminescence; hits give high values; 0 = fully inhibited enzyme, 1 = untreated enzyme. activation factor at 5 µM. 96,000 tested, under 10 active. AID 1025, 2008;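 active means activation factor of at least 2 at 5 µM in the primary screen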
CYP2C19 inh: blockers of cytochrome P450 2C19 activity – biochemical, luminescence, ADME assay, primary screen; AID 778, 2007; actives 21% (n = 96,000); inhibition, % at 5 µM; CYP2C19 Supersomes, luciferin-H EGE luminescence, 30 min; P33261;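 active means CYP2C19 inhibition above a set limit at 5 µM in the primary screen, cut at about 50% in these data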
CYP2C9 inh: blockers of cytochrome P450 2C9 activity – biochemical, luminescence, ADME assay, primary screen; P11712; CYP2C9 Supersomes, luciferin-H conversion; inhibition, % at 5 µM; actives 20% (n = 96,000); AID 777, 2007;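 active means blocking of liver enzyme CYP2C9 beyond about 50% at 5 µM, limit read from the data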
Cav32 inh: Cav3.2 calcium influx blockers – cell-based, Fluo-4 calcium fluorescence, FDSS, MLSMR library, primary screen. AID 449739, 2010. Voltage-dependent T-type calcium channel subunit alpha-1H (Homo sapiens), O95180. B-score at 10 µM. actives 4% (n = 100,000). Cav3.2-expressing cells; hits give low values;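 active means single-dose well whose peak fluorescence ratio is a statistical outlier from its plate by either plate-standardised score or position-corrected B-score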
A number is an active result; – = inactive; · = no result given.

SMILES | CYP2C9 activ | CYP2C19 activ | CYP2C19 inh | CYP2C9 inh | Cav32 inh
COc1ccc(N(CC(=O)NC2CCCC2)C(=O)Cn2nnc(-c3ccc(C)cc3)n2)cc1 | · | · | · | · | -6.7
COCCn1nnnc1C(c1cc2cc(C)ccc2[nH]c1=O)N1CCN(C2CCCCC2)CC1 (configuration not stated) | – | – | – | – | –
O=S(=O)(c1ccccc1)c1cnc(-c2cccnc2)nc1-c1ccc(Cl)c(Cl)c1 | – | – | 71.9 | 63.9 | –
Cc1ccc(S(=O)(=O)CC(=O)c2ccccc2)cc1 | 2.9 | – | – | – | ·
CCC(CC)C(=O)Nc1nc(-c2ccc3c(c2)CCN3C(=O)C2CC2)c(C)s1 | – | – | – | 81 | –
O=C(O)C1CC=CCC1C(=O)N1CCc2ccccc21 (configuration not stated) | · | · | · | · | –
O=C(NCCN1C(=O)C2C3C=CC(C3)C2C1=O)NCc1ccccc1 (configuration not stated) | – | – | – | – | –
CCOC(=O)Cc1nc2ccccc2[nH]1 | – | – | – | – | –
Cc1cc(C)cc(N(CC(=O)NCc2cccnc2)S(C)(=O)=O)c1 | – | – | 64 | – | –
Cc1ccc(NC(=O)COc2ccc(/C=N/NC(=O)CSCc3ccccc3)cc2)cc1 | – | – | – | – | –
CCN(CCCNC(=O)CC(C(=O)N1CCc2ccccc21)n1ccnc1)c1cccc(C)c1 (configuration not stated) | – | – | 93.8 | – | –
N#Cc1cc2c(nc1SCC(O)CS(=O)(=O)Cc1ccc(Cl)cc1)CCCC2 (configuration not stated) | – | – | 59.2 | 81.3 | –
COc1cc(/C=N/n2cnnc2)ccc1OCCSc1ccc(C)cc1 | – | – | 79.5 | 53.8 | –
Fc1ccc(CNC(=S)Nc2ccc(Cl)cc2)cc1 | – | – | 84 | – | -4.3
O=C(CCc1ccccc1)Nc1ccncc1 | – | – | 85.8 | 83.4 | –
Nc1cc(C(=O)OCC(=O)NCC2CCCO2)ccc1Cl (configuration not stated) | – | – | 56.3 | – | –
O=C(NCC1CCCO1)C1CCC(CNS(=O)(=O)c2ccccc2)CC1 (configuration not stated) | – | – | – | – | –
CCN(CC)S(=O)(=O)c1cccc(-c2nnc(SCC(=O)c3cc(C)n(C4CC4)c3C)o2)c1 | – | – | 64 | 70 | –
O=C(Nc1ccncc1)c1cccc(F)c1 | – | – | 56 | – | –
CCc1cc([N+](=O)[O-])cc(CC)c1N | – | – | 55 | – | ·
Cc1ccccc1C(=O)NCCc1nnc(SCC(=O)Nc2nc(-c3ccccc3)cs2)n1C | · | · | · | · | –
O=C(CC1NC(=O)NC1=O)Nc1ccccc1 (configuration not stated) | – | – | – | 68 | –
CCCCN1C2=NCCCN2c2cc(C)c(C)cc21 | – | – | – | – | ·
CCC(C)C(=O)Nc1cc(C(=O)OC)cc(C(=O)OC)c1 (configuration not stated) | – | – | – | 61 | –
COc1ccc(N(CC(=O)NC2CCCC2)C(=O)Cn2nnc(-c3ccc(C)cc3)n2)cc1OC | – | – | – | – | –
SMILES | CYP2C9 activ | CYP2C19 activ | CYP2C19 inh | CYP2C9 inh | Cav32 inh
CN(C)c1oc(-c2ccccc2Cl)nc1C#N | 2.8 | – | 62 | – | ·
Cc1onc(-c2c(Cl)cccc2Cl)c1C(=O)NCCCN1CCOCC1 | – | – | – | – | –
O=C(O)c1ccc(CNCc2cccc(Cl)c2Cl)cc1 | – | – | – | – | –
O=C1C2C3C=CC(C3)C2C(=O)N1Cc1ccccc1 (configuration not stated) | – | – | 84 | – | –
Cc1cc(C)c(S(=O)(=O)c2ccccc2)c(OC(=O)c2c(Cl)cccc2Cl)n1 | – | – | – | – | -4.6
CCOc1cccc(C2C(C(=O)c3ccc(C)o3)=C(O)C(=O)N2c2nccs2)c1 (configuration not stated) | – | – | – | – | –
CCN(CC)C(=O)C1CCCN(Cc2ccccc2)C1 (configuration not stated) | – | – | – | – | –
C=CCNC(=O)CCCc1ccccc1 | – | – | 67 | – | –
Cn1c(N2CCN(c3ccccn3)CC2)nc2c1c(=O)n(Cc1ccc(Cl)cc1)c(=O)n2C | – | – | 92 | 86 | -3.3
CCOC(=O)CC(=O)CSc1ccc2nnc(-c3ccccc3)n2n1 | – | – | – | – | –
NS(=O)(=O)c1ccc(NS(=O)(=O)c2ccc(NC(=O)c3ccc(-c4ccccc4)cc3)cc2)cc1 | – | – | – | – | ·
O=C(CSc1nc2cc(Cl)ccc2s1)N1CCCc2ccccc21 | – | – | – | 62 | –
N#Cc1ccc(CSc2ncnc3c2cnn3Cc2ccccc2)cc1 | – | – | – | – | –
CCCC(CCC)C(=O)Nc1cccc(C(=O)O)c1 | – | – | – | – | –
CCCn1c(C2CC(=O)N(c3cc(OC)ccc3OC)C2)nc2ccccc21 (configuration not stated) | – | – | – | – | –
COc1cc2c(cc1OC)C(c1cccs1)N(C(=O)C(C)C)CC2 (configuration not stated) | – | – | 63 | – | –
Cc1cccc(NC(=O)c2ccc(N(C)C3CCCCC3)c([N+](=O)[O-])c2)n1 | – | – | – | – | –
CCOC(=O)Cn1c2ccccc2c2nc3ccccc3nc21 | – | – | 57.5 | – | –
CCOCCCNS(=O)(=O)c1ccc2c(c1)oc(=O)n2CC(=O)OCC | – | – | – | – | –
Cc1ccc(C2(C)NC(=O)N(CC(=O)NC(=O)NC3CCCC3)C2=O)cc1 (configuration not stated) | – | – | – | – | ·
CCOC(=O)c1cc(C#N)c(SC)nc1-c1ccccc1 | – | – | – | – | –
Cc1ccccc1Nc1nc(N)nc(CSCc2c(C)noc2C)n1 | – | – | 63.9 | 56.7 | –
CC(=O)Oc1ccc(C)cc1-n1nc2ccccc2n1 | – | – | – | – | –
O=C(CCNS(=O)(=O)c1cccc2nsnc12)N1CCc2ccccc21 | – | – | 80 | – | –
Fc1ccccc1N1CCN(CCCNc2ccc3nncn3n2)CC1 | – | – | – | – | –
CCCc1cc(C(=O)Nc2ccccc2SC)no1 | 4 | – | – | – | –
CCCCn1c(CNC(=O)Cc2ccccc2)nc2ccccc21 | – | – | – | – | –
N#CC1=C2C=CC=CN2CC1=O | – | – | – | – | –
Cc1cccc(OCC(=O)NC(C)C(=O)N/N=C/c2c(OCc3ccccc3)ccc3ccccc23)c1 (configuration not stated) | – | – | – | 89 | -6.8
